PubChem BioAssay (NCATS)
Inconclusive results are not listed. Calls of active or inactive are those of the source. Unless noted, calls come from the whole dose curve; as a rule, active = well fitted curve in the direction sought with a large enough effect; inconclusive = small, poorly fitted or top-dose-only effect, or another doubt; inactive = no such curve, though single readings can be large; an effect the other way counts as inactive or inconclusive.

Key:
[1] = Cellular Toxicity (caspase-3) H-4-II-E (AID 663);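 note: cells exposed to compound for 16 hr before readout; 0% = DMSO basal and 100% = 100 µM tamoxifen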
Outline: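 H-4-II-E rat hepatoma, 1500 cells/well, 5 hr settle at 37 °C; compound 16 hr, 37 °C, complete medium; Caspase-Glo 3/7, 20 min RT; luminescence. DMSO = 0%, 100 uM tamoxifen = 100%; Hill-equation AC50.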

[2] = Cellular Toxicity (caspase-3) Hek293 (AID 664);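 note: cells exposed to compound for 16 h at 37 °C before readout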
Outline: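 Concentration-response qHTS: caspase 3/7 activation measured by luminescent aminoluciferin substrate cleavage after 16 h compound exposure of Hek 293 cells. AC50 from Hill equation, with DMSO as basal and 100 uM tamoxifen as 100%.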

[3] = Cellular Toxicity (caspase-3) N2a (AID 665);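 note: compound exposure lasted 16 h at 37 °C before readout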
Outline: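 Caspase-3/7 activation measured as luminescence from Caspase-Glo reagent (1 h, room temperature) after 16 h compound exposure of mouse N2a cells. AC50 values from Hill-equation concentration-response, scaled between DMSO and 10 uM staurosporine.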

[4] = Cellular Toxicity (caspase-3) NIH 3T3 (AID 666);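 note: caspase signal read after 16 h compound exposure; 0% = DMSO basal and 100% = 100 µM tamoxifen stimulation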
Outline: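 Caspase-Glo 3/7 luminescence reported caspase activation in 1000 NIH 3T3 cells/well after 16 h compound exposure at 37 C. DMSO set basal and 100 uM tamoxifen set 100% stimulation; concentration-response modeled with the Hill equation for AC50.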

[5] = Cellular Toxicity (caspase-3) Renal Proximal Tubule (AID 667);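 note: cells exposed to compound for 16 hours at 37 °C before detection; 0% = DMSO basal and 100% = 10 µM staurosporine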
Outline: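 AC50 derived by standard Hill fit of concentration-response data, normalized between DMSO basal and 10 uM staurosporine as 100% stimulation. Cells: primary rat kidney proximal tubule, 16 h treatment at 37 °C.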

[6] = Confirmation and Secondary Assay for Modulators of Hemoglobin Beta Chain Splicing at IVS2 654 locus (AID 910);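 note: HeLa cells stably carrying EGFP split by mutant beta-globin IVS2-654 intron; % of control where 0% means no effect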
Outline: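 HeLa cells stably expressing EGFP interrupted by β-globin IVS2-654 intron, seeded overnight in Opti-MEM/2% FCS, then treated 2 days at 37 °C. Restored splicing read as total peak GFP intensity per well by laser scanning cytometry (488 nm excitation, 500–520 nm emission); 500 nM antisense PNA as control.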

[7] = Cell Viability - LYMP2-001 (AID 921);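 note: series mostly up to about 92 µM; cells exposed to compound for 24 h at 37 °C; 0% = DMSO only and full inhibition = tetraoctylammonium bromide control wells; nearly all actives have a fitted effect of over 70% in size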
Outline: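 Steps: seed 2500 lymphoblastoid cells/well; 5 hr, 37 C; add compound; 24 hr, 37 C; CellTiter-Glo reagent, 30 min room temperature; read luminescence. Concentration-response modeled by Hill equation for AC50.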

[8] = Confirmation and Secondary Assay for Modulators of Hemoglobin Beta Chain Splicing at IVS2 705 locus (AID 930);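 note: HeLa cells stably expressing the EGFP-705 splicing reporter; GFP fluorescence per well restored by corrected splicing of the IVS2-705 intron in EGFP; series mostly up to about 46 µM; % of control where 0% means no effect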
Outline: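 Per-well GFP, captured at 1 x 8 µm resolution with 488 nm excitation, served as the read-out for HeLa EGFP-705 cells incubated 2 days with test compound versus DMSO.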

[9] = MultiTox-Fluor Cytotoxicity Assay - LYMP1-001 - Dead Cells (AID 946)
Outline: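 Cytotoxicity as increased dead-cell protease fluorescence (bis-AAF-R110, 485/520 nm), read 60 min after MultiTox-Fluor reagent. Human lymphoblastoid line exposed 16 h; Hill-fitted AC50, with DMSO as 0% and 15 uM tetraoctylammonium bromide as 100%.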

[10] = target: Cytochrome P450 3A4 (Homo sapiens) (UniProt P08684); assay: qHTS Assay for Inhibitors and Substrates of Cytochrome P450 3A4 (AID 884); note: series mostly up to about 57 µM; % is set by controls: 0 for no effect and ±100 for the full control effect; nearly all actives have a fitted effect of over 50% in size
Outline: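 Luminescent readout of luciferin produced by CYP3A4 (20 nM) dealkylation of Luciferin-PPXE, 25 uM (its KM). NADPH-driven reaction ran 60 min at RT after 10 min compound preincubation; data scaled to 57 uM ketoconazole as 100% inhibition.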

[11] = target: Cytochrome P450 3A4 (Homo sapiens) (UniProt P08684); assay: qHTS Assay for Activators of Cytochrome P450 3A4 (AID 885); note: nearly all actives have a fitted effect of over 65% in size
Outline: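 Luminescent readout of luciferin formed from 25 uM Luciferin-PPXE (KM level) by 20 nM CYP3A4 in 200 mM KPO4, with 60 min NADPH-driven reaction at room temperature after 10 min compound exposure. Ketoconazole (57 uM) defined 100% inhibition.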

[12] = target: Cytochrome P450 2C19 (Homo sapiens) (UniProt P33261); assay: qHTS Assay for Inhibitors and Substrates of Cytochrome P450 2C19 (AID 899); note: nearly all actives have a fitted effect of over 60% in size; note: potency is the fitted concentration of half-maximal effect
Outline: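 Signal comes from luciferase acting on luciferin released by CYP2C19-mediated hydroxylation of Luciferin-H EGE, 10uM (KM). Assay mix: 5nM enzyme, 50mM KPO4; 60 min at 37C with NADPH regeneration. Data normalized against 57uM ketoconazole.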

[13] = target: Cytochrome P450 2D6 (Homo sapiens) (UniProt P10635); assay: qHTS Assay for Inhibitors and Substrates of Cytochrome P450 2D6 (AID 891); note: potency is the fitted concentration of half-maximal effect; nearly all actives have a fitted effect of over 60% in size
Outline: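 Luminescent read-out of luciferin formed by 5 nM human CYP2D6 demethylating 30 uM Luciferin-ME EGE (Km level) over 60 min at room temperature after NADPH regeneration addition. Data normalized to full inhibition by 1.43 uM quinidine.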

[14] = qHTS Assay for Identification of Small Molecule Agonists for Hypoxia Response Element Signaling Pathway (AID 914; active = well fitted activation curve with a large enough effect in the signal ratio, with a control signal flat, not every such curve was filed as active; the % refers to the signal ratio; note: % of control where 0% means no effect); conditions: ME-180 (cervical carcinoma) HRE-bla reporter, beta-lactamase ratio, CoCl2, 17 h; stronger effect = higher value
Outline: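 In Opti-MEM containing 0.5% dialyzed FBS and 10 mM HEPES, ME-180 HRE-bla cells received a compound titration and EC50 CoCl2. They were incubated 17 hours, then CCF4-loaded 2.5 hours at room temperature before ratio reading.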

Cytochrome P450 3A4 (Homo sapiens), sequence (P08684 whole entry, looked up): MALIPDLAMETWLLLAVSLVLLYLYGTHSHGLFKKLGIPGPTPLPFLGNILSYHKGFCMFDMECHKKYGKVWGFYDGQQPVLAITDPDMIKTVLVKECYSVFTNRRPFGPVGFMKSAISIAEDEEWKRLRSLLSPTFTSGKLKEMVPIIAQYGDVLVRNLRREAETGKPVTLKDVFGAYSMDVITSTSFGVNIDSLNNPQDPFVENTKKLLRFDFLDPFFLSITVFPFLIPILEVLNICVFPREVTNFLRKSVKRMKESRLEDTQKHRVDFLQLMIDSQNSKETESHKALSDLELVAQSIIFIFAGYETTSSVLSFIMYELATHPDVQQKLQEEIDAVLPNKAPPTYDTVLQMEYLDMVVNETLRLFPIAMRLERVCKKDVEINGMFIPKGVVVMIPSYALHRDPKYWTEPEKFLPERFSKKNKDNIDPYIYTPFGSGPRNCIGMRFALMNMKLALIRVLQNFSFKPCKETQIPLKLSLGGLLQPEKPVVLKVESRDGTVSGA
Cytochrome P450 2C19 (Homo sapiens), sequence (P33261 whole entry, looked up): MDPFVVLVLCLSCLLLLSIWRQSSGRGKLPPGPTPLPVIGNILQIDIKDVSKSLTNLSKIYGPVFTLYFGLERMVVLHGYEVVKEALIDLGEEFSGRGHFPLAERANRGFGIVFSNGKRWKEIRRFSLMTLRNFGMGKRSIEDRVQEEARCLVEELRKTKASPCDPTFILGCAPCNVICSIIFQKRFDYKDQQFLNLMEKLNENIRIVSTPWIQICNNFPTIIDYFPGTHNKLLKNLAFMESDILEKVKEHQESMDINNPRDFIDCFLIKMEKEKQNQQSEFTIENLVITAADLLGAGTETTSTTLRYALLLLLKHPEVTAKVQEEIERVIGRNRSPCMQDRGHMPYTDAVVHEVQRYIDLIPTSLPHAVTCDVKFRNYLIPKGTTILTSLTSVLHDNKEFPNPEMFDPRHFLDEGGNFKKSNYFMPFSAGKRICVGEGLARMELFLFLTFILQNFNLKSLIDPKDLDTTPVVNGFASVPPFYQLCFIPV
Cytochrome P450 2D6 (Homo sapiens), sequence (P10635 whole entry, looked up): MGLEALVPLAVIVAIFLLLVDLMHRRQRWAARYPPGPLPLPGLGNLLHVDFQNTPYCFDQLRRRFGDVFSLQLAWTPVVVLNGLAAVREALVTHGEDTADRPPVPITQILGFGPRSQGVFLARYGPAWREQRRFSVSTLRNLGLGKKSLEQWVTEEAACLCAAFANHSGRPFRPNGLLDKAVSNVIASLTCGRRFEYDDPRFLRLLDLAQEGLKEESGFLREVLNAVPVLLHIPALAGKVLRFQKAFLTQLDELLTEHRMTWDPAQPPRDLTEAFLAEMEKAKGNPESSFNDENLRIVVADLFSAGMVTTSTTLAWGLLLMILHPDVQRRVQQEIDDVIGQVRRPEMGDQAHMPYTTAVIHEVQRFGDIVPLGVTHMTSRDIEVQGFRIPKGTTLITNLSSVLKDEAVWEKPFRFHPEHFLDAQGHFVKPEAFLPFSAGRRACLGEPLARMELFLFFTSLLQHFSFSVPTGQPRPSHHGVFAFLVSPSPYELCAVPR

CCCCOC(=O)c1ccc(N)cc1
inactive: outcome [1] | outcome [2] | outcome [3] | outcome [4] | outcome [5] | outcome [6] | outcome [7] | outcome [8] | outcome [9]

COc1ccc(O)cc1
inactive: outcome [1] | outcome [2] | outcome [3] | outcome [4] | outcome [5] | outcome [10] | outcome [7] | outcome [9]

Cc1cc(=O)[nH]c(=S)[nH]1
inactive: outcome [1] | outcome [2] | outcome [3] | outcome [4] | outcome [5] | outcome [10] | outcome [6] | outcome [7] | outcome [8] | outcome [9]

O=C(O)c1ccccc1OP(=O)(O)O
inactive: outcome [10] | outcome [6] | outcome [8]

O=C(c1ccccc1)C(O)c1ccccc1 (centres undefined)
inactive: outcome [1] | outcome [2] | outcome [3] | outcome [4] | outcome [5] | outcome [10] | outcome [7] | outcome [9]

O=C(O)c1cc(=O)c2ccccc2o1
inactive: outcome [10] | outcome [6] | outcome [8]

CC1CC(OC(=O)c2ccccc2O)CC(C)(C)C1 (centres undefined)
inactive: outcome [1] | outcome [2] | outcome [3] | outcome [4] | outcome [5] | outcome [6] | outcome [7] | outcome [8] | outcome [9]

CCCCCC(N)=O
inactive: outcome [1] | outcome [2] | outcome [3] | outcome [4] | outcome [5] | outcome [10] | outcome [7] | outcome [9]

NC(=O)c1ccc([N+](=O)[O-])cc1Cl
inactive: outcome [10] | outcome [6] | outcome [8]

CCOC(N)=O
inactive: outcome [10] | outcome [6] | outcome [8]

O=C1c2cccc(O)c2C(=O)c2c(O)cccc21
inactive: outcome [1] | outcome [2] | outcome [3] | outcome [4] | outcome [5] | outcome [10] | outcome [6] | outcome [8] | outcome [9]

CC(=O)NS(=O)(=O)c1ccc(N)cc1
inactive: outcome [1] | outcome [2] | outcome [3] | outcome [4] | outcome [5] | outcome [6] | outcome [7] | outcome [8] | outcome [9]

O=C(O)c1ccccc1C(=O)Nc1ccc(S(=O)(=O)Nc2nccs2)cc1
inactive: outcome [10] | outcome [11] | outcome [6] | outcome [8]

Cc1cccc(C(=O)O)c1O
inactive: outcome [10] | outcome [6] | outcome [8]

Cc1c(NC(=O)c2cccnc2)c(=O)n(-c2ccccc2)n1C
inactive: outcome [6] | outcome [8]

OC(CCN1CCCC1)(c1ccccc1)C1CCCCC1 (centres undefined)
inactive: outcome [6] | outcome [8]

O=c1[nH]cnc2nc[nH]c12
inactive: outcome [10] | outcome [6] | outcome [8]

CN1CCCN=C1COC(=O)C(O)(c1ccccc1)C1CCCCC1 (centres undefined)
inactive: outcome [6] | outcome [8]

CC1CCc2cc(F)cc3c(=O)c(C(=O)O)cn1c23 (centres undefined)
inactive: outcome [10] | outcome [6] | outcome [8]

Cc1[nH]c(C)c(Cl)c(=O)c1Cl
inactive: outcome [10] | outcome [6] | outcome [8]

C/C=C/C(=O)N(CC)c1ccccc1C
inactive: outcome [10] | outcome [6] | outcome [8]

C=CCSCC1Nc2cc(Cl)c(S(N)(=O)=O)cc2S(=O)(=O)N1 (centres undefined)
inactive: outcome [11] | outcome [6] | outcome [8]

CC(N)CCCC(C)(C)O (centres undefined)
inactive: outcome [10] | outcome [6] | outcome [8]

NS(=O)(=O)c1cc2c(cc1C(F)(F)F)NCNS2(=O)=O
inactive: outcome [6] | outcome [8]

Cn1c([N+](=O)[O-])cnc1COC(N)=O
inactive: outcome [10] | outcome [6] | outcome [8]

Cc1cc(NC(=O)C2=C(O)c3ccccc3S(=O)(=O)N2C)no1
inactive: outcome [10] | outcome [6] | outcome [8]

Cc1c(NC(C)C)c(=O)n(-c2ccccc2)n1C
inactive: outcome [10] | outcome [6] | outcome [8]

O=C1c2ccccc2S(=O)(=O)N1CCCCN1CCN(c2ncccn2)CC1
active: Potency [12] 631 nM

CC(=O)SC[C@@H](Cc1ccccc1)C(=O)NCC(=O)OCc1ccccc1
active: Potency [13] 316 nM | Potency [12] 126 nM

COc1ccccc1OCC(O)CO (centres undefined)
inactive: outcome [6] | outcome [8]

CNCc1ccccc1
inactive: outcome [6] | outcome [8]

CCS(=O)(=O)CCn1c([N+](=O)[O-])cnc1C
inactive: outcome [6] | outcome [8]

CC[N+](C)(CC)CCOC(=O)C1c2ccccc2Oc2ccccc21
active: Potency [13] 3980 nM

COc1ccc2cc(CCC(C)=O)ccc2c1
inactive: outcome [11] | outcome [6] | outcome [8]

Cn1c(=O)c2c(ncn2CCO)n(C)c1=O
inactive: outcome [10] | outcome [6] | outcome [8]

CCCCCC(C)N (centres undefined)
inactive: outcome [10] | outcome [6] | outcome [8]

CCN(CC)CCOC(=O)C(c1ccccc1)c1ccccc1
active: Potency [13] 5010 nM
inactive: outcome [6] | outcome [8]

Cc1ccsc1/C=C/C1=NCCCN1C
inactive: outcome [6] | outcome [8]

Cc1cc(O)cc(C)c1Cl
inactive: outcome [6] | outcome [8]

CCc1cccc(CC)c1NC(=O)CN(CC(=O)O)CC(=O)O
inactive: Potency [12]

NC(N)=NCCN1CCCCCCC1
inactive: outcome [6] | outcome [8]

NCc1ccc(S(N)(=O)=O)cc1
inactive: outcome [6] | outcome [8]

Cc1onc(-c2ccccc2)c1-c1ccc(S(N)(=O)=O)cc1
inactive: outcome [6] | outcome [8]

O=C(CCBr)N1CCN(C(=O)CCBr)CC1
inactive: outcome [6] | outcome [8]

COc1ccc(NS(=O)(=O)c2ccc(N)cc2)nn1
inactive: outcome [6] | outcome [8]

CC(=O)N[C@@H](CC(C)C)C(=O)O
inactive: activation [14] -5.35%

CC(=O)Oc1cccc(O)c1
inactive: outcome [6] | outcome [8]

CCCCC1(COC(=O)CCC(=O)O)C(=O)N(c2ccccc2)N(c2ccccc2)C1=O
inactive: outcome [6] | outcome [8]

CC(C)=CCC/C(C)=C/CO
inactive: outcome [6] | outcome [8]

CC[N+](CC)(CC(=O)Nc1c(C)cccc1C)Cc1ccccc1
active: Potency [13] 7.9 nM

C[n+]1ccccc1/C=N/O
inactive: outcome [10] | outcome [6] | outcome [8]

Nc1ccc(C(=O)Oc2ccccc2)c(O)c1
inactive: outcome [6] | outcome [8]
